The structures appear in SMILES notation. Compounds without any hit were thinned out: in the full panel of roughly 83,000, 20% have a hit.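 Results are percent growth after 48 hours of single-concentration exposure. 100 means growth as in untreated cells, lower positive values show inhibition; negative values down to -100 show cell death.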 Values without a mark were called inactive. Calls of active or inactive are those of the source. Rule for the calls: active = growth percent below 10; inactive = the rest.

The subject of this assay is HL-60(TB) leukemia. Put plainly: NCI-60 one-dose screen, 48 h (100 = growth as untreated, 0 = no growth, -100 = all killed). Particulars: 10 µM unless noted.
On to `CC1(C)N=C(N)N=C(N)N1c1ccc(Cl)c(Cl)c1`, for which the growth was 35.7%.

As for `COc1cc(C2CC(c3ccc(SC)cc3)=NN2C(C)=O)cc(OC)c1OC` (stereo unspecified), the growth is 17.6%.

As to `CC(C)(C)C1CCC(=NO)CC1` (stereo unspecified), the growth is 110%.

On to `CC/C(=C(\CC)c1ccc(OCCN(CC)CC)cc1)c1ccc(OCCN(CC)CC)cc1`, for which the growth is -3.52% (active).

With `Clc1ccccc1Nc1ccc2nnc(-c3ccncc3)n2n1`, the growth was 75.8%.

For `NC(=O)c1ccc(NC(=O)c2oc3ccccc3c2-c2cnn(-c3ccccc3)c2)cc1`, the growth is 98.4% [50 µM].

In the case of `Nc1nn(C(=O)Nc2ccc(Cc3ccccc3)cc2)c2ccc(Cl)cc12`, the growth is 24.9%.

In the case of `C=C1CCC2C3(C)COC(c4ccccc4Br)OC3CCC2(C)C1C/C=C1/C(=O)OCC1OC(C)=O` (stereo unspecified), the growth is -48.7% (active).

`C=CCN=C(N)SCCCCCCSC(N)=NCC=C`: the growth is 75.8%.

For the compound `OCCNc1ccccc1`, the growth is 100%.

As to `C#CCOc1cccc(Nc2ncc3ncn(C4CCN(C(=O)CCl)C4)c3n2)c1` (stereo unspecified), the growth is -29% [6.25 µM] (active).

Regarding `COc1cc(C(=O)Nc2ccc(-c3nc4ccccc4[nH]3)cc2)cc(OC)c1OC`, the growth is 41.9%.

For `COC(=O)c1ccc2cc(OC)c(OC)cc2c1`, the growth was 94.8%.

In the case of `CC(C)=CC/C=C(/C)[C@H]1CC[C@]2(C)[C@@H]1CC[C@@H]1[C@@]3(C)CCC(=O)NC(C)(C)[C@@H]3CC[C@]12C`, the growth is -22.1% [100 µM] (active).

For `CC(=O)CC(=O)c1ccccc1.[Cu+2]`, the growth was 67.2%.

Regarding `O=C(NCc1ccco1)C1CN(c2ccc(Cl)cc2)N(c2ccc(Cl)cc2)C1=O` (stereo unspecified), the growth was 5.03% (active).

With `O=C1Nc2ccccc2/C1=N/N1C(=O)CN(CCCl)C1=O`, the growth is 96.3%.

For `CC(O)CN(CCO)CCN(CCO)CC(C)O` (stereo unspecified), the growth is 102%.

As for `CN(C)c1ccc(/C=N/Nc2nnc3n2N=C(c2ccc(Cl)cc2)CS3)cc1`, the growth is 91.4%.

For the compound `Clc1ccc2[nH]c3c(NCCCN4CCOCC4)ncnc3c2c1`, the growth is 36.3%.

Take `CN1CCN(c2ccc(NC(=O)c3cncnc3Nc3ccc(OCc4cccc(F)c4)c(Cl)c3)cc2)CC1`: the growth was 66.9%.

With `COc1ccc2c(/C=C3/C(=O)NC(=S)NC3C)cc(=O)oc2c1` (stereo unspecified), the growth was 90.5%.

`Cn1cc(-c2[nH]c3cc(NC(=O)[C@H](N)C4CCCCC4)cc4c3c2C=NNC4=O)cn1`: the growth was -55.8% (active).

`COc1ccc2c(c1)/C(=C/c1c(-c3cc(OC)c(OC)c(OC)c3)nc3sccn13)C(=O)N2`: the growth was 83.4%.

Consider `FC(F)(F)c1ccc2c(Nc3cccc(C4CC(c5ccccc5)=NN4c4ccc(Cl)cc4)c3)ccnc2c1` (stereo unspecified), for which the growth was 36.5%.

Consider `O=C1C(c2c[nH]c3ccccc23)=C(c2coc3cc(Br)ccc23)C(=O)N1O`, for which the growth is 103%.

The values above are taken from PubChem BioAssay (NCI).
